1-h baseline activity data for 40 compounds are collected here from the supplement of paper PMC9950053.

Where a name gives a salt, the structure may show the parent alone.

The experiment relates to Danio rerio larvae (5 dpf). The experiment is described as follows: 1-h baseline activity (% time moving, periods 1-6) minus DMSO control (percentage points); higher = more locomotor activity than DMSO larvae. Particulars: 10 µM; exposure time: 3 h pre-incubation + 3 h imaging. As for the experimental part: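 Wild-type 5 dpf zebrafish larvae (n=48 per drug, 96-well plates, 28.5 °C) were exposed to Tocris FDA-approved library compounds at 10 µM (0.1% DMSO) for 3 h before and 3 h during imaging. Images were taken every 6 s during visual (moving coloured lines) and acoustic stimuli, and larvae were tracked with the DeepLabCut-based Z-LaP Tracker. Each behavioural measure is the treated-group mean minus the DMSO vehicle control mean (n=844), in percentage points. This mapping covers compounds with 4-character plate codes.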
On to `CC(C)(C(=O)c1cccnc1)c1cccnc1` [Metyrapone], for which the 1-h baseline activity is -9.17.

In the case of `NC(=O)N1c2ccccc2C=Cc2ccccc21` [Carbamazepine], the 1-h baseline activity is -4.18.

On to `COC(c1ccccc1)(c1ccccc1)[C@H](Oc1nc(C)cc(C)n1)C(=O)O` [Ambrisentan], for which the 1-h baseline activity was 0.292.

On to `Cc1cc(C2CCCCC2)n(O)c(=O)c1` [Ciclopirox], for which the 1-h baseline activity is -1.84.

On to `CNC(=O)c1ccccc1Sc1ccc2c(/C=C/c3ccccn3)n[nH]c2c1` [Axitinib], for which the 1-h baseline activity is -3.55.

For `C=CC(=O)N1CCC[C@@H](n2nc(-c3ccc(Oc4ccccc4)cc3)c3c(N)ncnc32)C1` [Ibrutinib], the 1-h baseline activity was -7.48.

As to `CC(C)(C#N)c1cc(Cn2cncn2)cc(C(C)(C)C#N)c1` [Anastrozole], the 1-h baseline activity amounted to 1.59.

On to `COc1c(C)c2c(c(O)c1C/C=C(\C)CCC(=O)OCCN1CCOCC1)C(=O)OC2` [Mycophenolate mofetil], for which the 1-h baseline activity is -3.96.

Take `CC(=O)O[C@H]1C(=O)[C@@]2(C)[C@H]([C@H](OC(=O)c3ccccc3)[C@]3(O)C[C@H](OC(=O)[C@H](O)[C@@H](NC(=O)c4ccccc4)c4ccccc4)C(C)=C1C3(C)C)[C@]1(OC(C)=O)CO[C@@H]1C[C@@H]2O` [Taxol]: the 1-h baseline activity came out at 1.47.

As to `COc1cccc2c1C(=O)c1c(O)c3c(c(O)c1C2=O)C[C@@](O)(C(=O)CO)C[C@@H]3O[C@H]1C[C@H](N)[C@H](O)[C@H](C)O1` [Doxorubicin hydrochloride], the 1-h baseline activity was -7.23.

On to `CC(C)Nc1cccnc1N1CCN(C(=O)c2cc3cc(NS(C)(=O)=O)ccc3[nH]2)CC1` [Delavirdine mesylate], for which the 1-h baseline activity was -4.01.

Take `NS(=O)(=O)c1cc(C(=O)O)c(NCc2ccco2)cc1Cl` [Furosemide]: the 1-h baseline activity worked out at 5.77.

Turning to `Nc1cccc2c1CN(C1CCC(=O)NC1=O)C2=O` (stereo not given) [Lenalidomide], the 1-h baseline activity was -7.06.

Consider `CN(C)CCC[C@@]1(c2ccc(F)cc2)OCc2cc(C#N)ccc21` [Escitalopram oxalate], for which the 1-h baseline activity is -24.4.

Consider `CC(C)C(=O)Nc1ccc([N+](=O)[O-])c(C(F)(F)F)c1` [Flutamide], for which the 1-h baseline activity was -9.78.

`CN1CC(=O)N2[C@H](c3ccc4c(c3)OCO4)c3[nH]c4ccccc4c3C[C@@H]2C1=O` [Tadalafil]: the 1-h baseline activity came out at 10.9.

For `Cc1ccc(NC(=O)c2ccc(CN3CCN(C)CC3)cc2)cc1Nc1nccc(-c2cccnc2)n1` [Imatinib mesylate], the 1-h baseline activity was -13.5.

Take `Cc1ccc(N(CC2=NCCN2)c2cccc(O)c2)cc1` [Phentolamine Mesylate]: the 1-h baseline activity is 7.71.

With `CCCc1nc(C(C)(C)O)c(C(=O)O)n1Cc1ccc(-c2ccccc2-c2nnn[nH]2)cc1` [Olmesartan], the 1-h baseline activity is 10.4.

As for `Cc1nc(-c2ccc(OCC(C)C)c(C#N)c2)sc1C(=O)O` [Febuxostat], the 1-h baseline activity was -2.75.

In the case of `CN1CCN2c3ncccc3Cc3ccccc3C2C1` (stereo not given) [Mirtazapine], the 1-h baseline activity came to 11.7.

Turning to `CC(=O)NC[C@H]1CN(c2ccc(N3CCOCC3)c(F)c2)C(=O)O1` [Linezolid], the 1-h baseline activity is 3.05.

As for `CN/C(=N\CCSCc1nc[nH]c1C)NC#N` [Cimetidine], the 1-h baseline activity is 0.11.

Consider `CCOC(=O)C1=C(C)NC(C)=C(C(=O)OC)C1c1cccc(Cl)c1Cl` (stereo not given) [Felodipine], for which the 1-h baseline activity is -15.3.

For the compound `Clc1ccccc1C(c1ccccc1)(c1ccccc1)n1ccnc1` [Clotrimazole], the 1-h baseline activity was -22.9.

For the compound `Cc1nc(Nc2ncc(C(=O)Nc3c(C)cccc3Cl)s2)cc(N2CCN(CCO)CC2)n1` [Dasatinib], the 1-h baseline activity was -12.5.

As for `Cc1cccc(CN2CCN(C(c3ccccc3)c3ccc(Cl)cc3)CC2)c1` (stereo not given) [Meclizine dihydrochloride], the 1-h baseline activity turned out to be 20.8.

`Nc1ccn([C@@H]2O[C@H](CO)[C@@H](O)C2(F)F)c(=O)n1` [Gemcitabine hydrochloride]: the 1-h baseline activity is -7.23.

Regarding `O=C(NCC1CCCCN1)c1cc(OCC(F)(F)F)ccc1OCC(F)(F)F` (stereo not given) [Flecainide acetate], the 1-h baseline activity was -0.107.

As for `CC(C)c1nc(CN(C)C(=O)N[C@H](C(=O)N[C@@H](Cc2ccccc2)C[C@H](O)[C@H](Cc2ccccc2)NC(=O)OCc2cncs2)C(C)C)cs1` [Ritonavir], the 1-h baseline activity was -4.53.

With `CC(C)CN(C[C@@H](O)[C@H](Cc1ccccc1)NC(=O)O[C@H]1CO[C@H]2OCC[C@H]21)S(=O)(=O)c1ccc(N)cc1` [Darunavir], the 1-h baseline activity was 10.3.

With `CCc1c2c(nc3ccc(OC(=O)N4CCC(N5CCCCC5)CC4)cc13)-c1cc3c(c(=O)n1C2)COC(=O)[C@]3(O)CC`, the 1-h baseline activity is -6.2.

In the case of `CC1(C)O[C@@H]2[C@@H](CO[C@@]3(COS(N)(=O)=O)OC(C)(C)O[C@@H]23)O1` [Topiramate], the 1-h baseline activity came out at 9.54.

For the compound `COC(=O)C1=C(C)NC(C)=C(C(=O)OC(C)C)C1c1cccc2nonc12` (stereo not given) [Isradipine], the 1-h baseline activity is -3.08.

As for `CC(c1cc2ccccc2s1)N(O)C(N)=O` (stereo not given) [Zileuton], the 1-h baseline activity was -1.65.

Regarding `COc1ccc(-c2ccc3cc(C(=O)O)ccc3c2)cc1C12CC3CC(CC(C3)C1)C2` [Adapalene], the 1-h baseline activity is -1.21.

On to `CC(CCc1ccc(O)cc1)NCCc1ccc(O)c(O)c1` (stereo not given) [Dobutamine hydrochloride], for which the 1-h baseline activity is -2.47.

Take `CCOC(=O)[C@H](CCc1ccccc1)N[C@@H](C)C(=O)N1[C@H](C(=O)O)C[C@@H]2CCC[C@@H]21` [Ramipril]: the 1-h baseline activity was found to be 1.29.

Consider `CN1CCC[C@@H]1CCO[C@](C)(c1ccccc1)c1ccc(Cl)cc1` [Clemastine fumarate], for which the 1-h baseline activity worked out at 1.06.

For the compound `Cc1ccc(O)c([C@H](CCN(C(C)C)C(C)C)c2ccccc2)c1` [Tolterodine L-tartrate], the 1-h baseline activity was 0.455.
